Source: PubChem BioAssay AID1159580 (chemical genetic matrix, 2015)
In all, about 5,500 compounds went through this assay and about 2,000 (36%) were called active. Roughly 18% stayed inconclusive and do not appear here. Cut-off read from the data, not from the text of the source: active = normalized growth mostly below about 0.91 (no sharp cut-off); inconclusive = no clear call, values can overlap the other calls; inactive = mostly above about 0.92. This is one part of the list.

Experiment: chemical genetic growth profiling, strain panel (AID 1159580);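 note: tested at 20 µM; growth read once vehicle control cultures reached saturation at 30 °C; 1 = growth at the plate median or of vehicle wells; lower values mean less growth of the strain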
Conditions: S. cerevisiae deletion strains, growth OD
[1] = locus YHR030C, strain SLT2, stronger effect = lower value
[2] = locus YHR079C, strain IRE1, stronger effect = lower value
[3] = locus YJL095W, strain BCK1, stronger effect = lower value
[4] = locus YJR066W, strain TOR1, stronger effect = lower value
[5] = locus YLR113W, strain HOG1, stronger effect = lower value
[6] = locus YNL183C, strain NPR1, stronger effect = lower value
[7] = locus YOR231W, strain MKK1, stronger effect = lower value
[8] = locus YPL256C, strain CLN2, stronger effect = lower value

Measured: normalized growth

CC(C)Cc1ccc(C(C)C(=O)Nc2nn(C)c3ccccc23)cc1 (stereo not drawn)
active: [5] 0.855
inactive: locus YAR019C, strain CDC15, stronger effect = lower value 0.993 | locus YBL105C, strain PKC1, stronger effect = lower value 0.986 | locus YBR135W, strain CKS1, stronger effect = lower value 0.974 | locus YBR136W, strain MEC1, stronger effect = lower value 0.99 | locus YBR160W, strain CDC28, stronger effect = lower value 0.984 | locus YDL017W, strain CDC7, stronger effect = lower value 0.967 | locus YDL028C, strain MPS1, stronger effect = lower value 0.997 | locus YDL101C, strain DUN1, stronger effect = lower value 0.993 | locus YDL108W, strain KIN28, stronger effect = lower value 0.992 | locus YDL132W, strain cdc53, stronger effect = lower value 0.998 | locus YDL214C, strain PRR2, stronger effect = lower value 0.931 | locus YDR054C, strain cdc34, stronger effect = lower value 0.968 | locus YDR226W, strain ADK1, stronger effect = lower value 0.991 | locus YDR477W, strain SNF1, stronger effect = lower value 0.932 | locus YER123W, strain YCK3, stronger effect = lower value 0.922 | locus YER133W, strain GLC7, stronger effect = lower value 0.945 | locus YFL009W, strain cdc4, stronger effect = lower value 0.985 | locus YFL029C, strain CAK1, stronger effect = lower value 0.994 | locus YFR003C, strain YPI1, stronger effect = lower value 0.993 | locus YFR019W, strain FAB1, stronger effect = lower value 0.962 | locus YFR028C, strain CDC14, stronger effect = lower value 0.988 | locus YGR040W, strain KSS1, stronger effect = lower value 0.915 | locus YGR052W, strain FMP48, stronger effect = lower value 0.983 | locus YGR092W, strain DBF2, stronger effect = lower value 0.931 | [1] 0.944 | [2] 0.945 | locus YHR082C, strain KSP1, stronger effect = lower value 0.94 | locus YHR205W, strain SCH9, stronger effect = lower value 0.909 | locus YIL147C, strain SLN1, stronger effect = lower value 0.989 | [3] 0.965 | locus YJL128C, strain PBS2, stronger effect = lower value 0.948 | locus YJL157C, strain FAR1, stronger effect = lower value 0.942 | locus YJR016C, strain ILV3, stronger effect = lower value 0.99 | locus YJR066W, strain TOR1 (second series), stronger effect = lower value 0.902 | [4] 0.982 | locus YKL048C, strain ELM1, stronger effect = lower value 0.965 | locus YKL067W, strain YNK1, stronger effect = lower value 0.939 | locus YKL101W, strain HSL1, stronger effect = lower value 0.933 | locus YKL193C, strain SDS22, stronger effect = lower value 0.975 | locus YKL203C, strain TOR2, stronger effect = lower value 0.981 | locus YLR133W, strain CKI1, stronger effect = lower value 0.93 | locus YLR403W, strain SFP1, stronger effect = lower value 0.772 | locus YML070W, strain DAK1, stronger effect = lower value 0.918 | locus YMR001C, strain CDC5, stronger effect = lower value 0.973 | locus YMR205C, strain PFK2 (second series), stronger effect = lower value 0.928 | locus YMR277W, strain FCP1, stronger effect = lower value 0.975 | locus YNL006W, strain LST8, stronger effect = lower value 0.993 | locus YNL020C, strain ARK1, stronger effect = lower value 0.935 | locus YNL161W, strain CBK1, stronger effect = lower value 0.991 | [6] 0.927 | locus YNL207W, strain RIO2, stronger effect = lower value 0.976 | locus YNL222W, strain SSU72, stronger effect = lower value 0.99 | locus YNL307C, strain MCK1 (second series), stronger effect = lower value 0.944 | locus YOL078W, strain AVO1, stronger effect = lower value 0.987 | locus YOL136C, strain PFK27, stronger effect = lower value 0.916 | locus YOR061W, strain CKA2, stronger effect = lower value 0.938 | locus YOR119C, strain RIO1, stronger effect = lower value 0.988 | [7] 0.896 | locus YOR329C, strain SCD5, stronger effect = lower value 0.99 | locus YPL031C, strain PHO85, stronger effect = lower value 0.941 | locus YPL153C, strain RAD53, stronger effect = lower value 0.934 | locus YPL204W, strain HRR25, stronger effect = lower value 0.906 | locus YPL209C, strain IPL1, stronger effect = lower value 0.982 | [8] 0.88 | locus YPR025C, strain CCL1, stronger effect = lower value 0.986 | locus YPR106W, strain ISR1, stronger effect = lower value 0.979 | locus YPR111W, strain DBF20, stronger effect = lower value 0.955 | strain NNK1, stronger effect = lower value 0.98 | strain TSCII, stronger effect = lower value 0.992

CN1[C@@H]2CC[C@@H]1CC(O)C2 (stereo partly drawn)
inactive: [1] 1.03 | [2] 1.04 | [3] 1.05 | [4] 0.983 | [5] 0.98 | [6] 0.986 | [7] 1.01 | [8] 1.06

CCN1C[C@]2(OC(=O)c3ccccc3NC(C)=O)CCC(OC)[C@]34C1[C@H](CC23)[C@@]1(O)CC(OC)[C@H]2CC4C1(O)[C@H]2OC (stereo partly drawn)
inactive: locus YAL021C, strain ccr4, stronger effect = lower value 0.966 | locus YAL026C, strain drs2, stronger effect = lower value 0.981 | locus YAL030W, strain snc1, stronger effect = lower value 0.977 | locus YBL061C, strain skt5, stronger effect = lower value 0.971 | locus YBR009C, strain hhf1, stronger effect = lower value 0.985 | locus YBR023C, strain chs3, stronger effect = lower value 0.977 | locus YBR171W, strain sec66, stronger effect = lower value 0.96 | locus YBR231C, strain swc5, stronger effect = lower value 0.972 | locus YBR279W, strain paf1, stronger effect = lower value 0.979 | locus YCL011C, strain gbp2, stronger effect = lower value 0.947 | locus YCL016C, strain dcc1, stronger effect = lower value 0.971 | locus YCL061C, strain MRC1, stronger effect = lower value 1 | locus YCL069W, strain vba3, stronger effect = lower value 0.955 | locus YCR088W, strain abp1, stronger effect = lower value 0.946 | locus YDL005C, strain med2, stronger effect = lower value 0.948 | locus YDL040C, strain nat1, stronger effect = lower value 0.969 | locus YDR001C, strain nth1, stronger effect = lower value 0.977 | locus YDR069C, strain doa4, stronger effect = lower value 0.953 | locus YDR137W, strain rgp1, stronger effect = lower value 1.02 | locus YDR159W, strain sac3, stronger effect = lower value 0.979 | locus YDR195W, strain ref2 0.963 | locus YDR297W, strain sur2, stronger effect = lower value 0.967 | locus YDR334W, strain swr1, stronger effect = lower value 0.974 | locus YDR335W, strain msn5, stronger effect = lower value 0.958 | locus YDR392W, strain spt3, stronger effect = lower value 0.921 | locus YEL003W, strain gim4, stronger effect = lower value 0.98 | locus YEL037C, strain rad23, stronger effect = lower value 0.958 | locus YEL061C, strain CIN8 (second series), stronger effect = lower value 0.963 | locus YER015W, strain faa2, stronger effect = lower value 0.974 | locus YER016W, strain bim1, stronger effect = lower value 0.979 | locus YER111C, strain swi4, stronger effect = lower value 0.986 | locus YER155C, strain BEM2 (second series), stronger effect = lower value 0.974 | locus YFR010W, strain ubp6, stronger effect = lower value 0.975 | locus YGL167C, strain pmr1, stronger effect = lower value 0.974 | locus YGL173C, strain kem1, stronger effect = lower value 0.972 | locus YGL227W, strain vid30, stronger effect = lower value 0.956 | locus YGL240W, strain doc1, stronger effect = lower value 0.973 | locus YGL253W, strain hxk2, stronger effect = lower value 0.963 | locus YHR013C, strain ard1, stronger effect = lower value 0.969 | locus YHR027C, strain rpn1, stronger effect = lower value 0.992 | [1] 0.976 | [2] 0.98 | locus YHR142W, strain chs7, stronger effect = lower value 0.95 | locus YJL092W, strain hpr5, stronger effect = lower value 0.953 | locus YJL095W, strain BCK1 (second series), stronger effect = lower value 0.974 | [3] 0.97 | locus YJL115W, strain asf1, stronger effect = lower value 0.973 | locus YJL129C, strain trk1, stronger effect = lower value 0.961 | locus YJL154C, strain vps35, stronger effect = lower value 0.952 | locus YJL164C, strain tpk1, stronger effect = lower value 0.983 | locus YJL166W, strain qcr8, stronger effect = lower value 0.979 | locus YJL187C, strain SWE1, stronger effect = lower value 0.987 | [4] 0.975 | locus YKL160W, strain elf1, stronger effect = lower value 0.979 | locus YKR026C, strain gcn3, stronger effect = lower value 0.975 | locus YKR091W, strain srl3, stronger effect = lower value 0.979 | locus YLL001W, strain dnm1, stronger effect = lower value 0.993 | locus YLL026W, stronger effect = lower value 0.984 | locus YLL041C, strain sdh2, stronger effect = lower value 0.978 | locus YLR027C, strain aat2, stronger effect = lower value 0.967 | [5] 0.969 | locus YLR221C, strain rsa3, stronger effect = lower value 0.976 | locus YLR258W, strain gsy2, stronger effect = lower value 0.974 | locus YLR262C, strain YPT6 (second series), stronger effect = lower value 1.04 | locus YLR320W, strain mms22, stronger effect = lower value 0.983 | locus YLR342W, strain FKS1, stronger effect = lower value 0.961 | locus YLR357W, strain rsc2, stronger effect = lower value 0.945 | locus YLR370C, strain arc18, stronger effect = lower value 0.973 | locus YLR384C, strain iki3, stronger effect = lower value 0.959 | locus YML120C, strain ndi1, stronger effect = lower value 0.974 | locus YMR058W, strain fet3, stronger effect = lower value 0.989 | locus YMR125W, strain sto1, stronger effect = lower value 0.953 | locus YMR129W, stronger effect = lower value 0.98 | locus YMR205C, strain PFK2, stronger effect = lower value 0.993 | locus YMR231W, strain pep5, stronger effect = lower value 0.953 | locus YNL071W, strain lat1, stronger effect = lower value 0.956 | [6] 0.905 | locus YNL209W, strain ssb2, stronger effect = lower value 0.974 | locus YNL248C, strain rpa49, stronger effect = lower value 0.98 | locus YNL322C, strain KRE1 (second series), stronger effect = lower value 0.972 | locus YNR049C, strain mso1, stronger effect = lower value 0.979 | locus YOR001W, strain rrp6, stronger effect = lower value 0.961 | locus YOR070C, strain gyp1, stronger effect = lower value 0.964 | locus YOR080W, strain dia2, stronger effect = lower value 0.97 | locus YOR083W, strain WHI5, stronger effect = lower value 0.973 | locus YOR106W, strain vam3, stronger effect = lower value 0.959 | [7] 0.978 | locus YOR265W, strain rbl2, stronger effect = lower value 0.982 | locus YOR270C, strain vph1, stronger effect = lower value 0.975 | locus YOR290C, strain snf2, stronger effect = lower value 0.986 | locus YPL051W, strain arl3, stronger effect = lower value 0.979 | locus YPL078C, strain atp4, stronger effect = lower value 0.971 | locus YPL106C, strain sse1, stronger effect = lower value 0.923 | locus YPL240C, strain hsp82, stronger effect = lower value 0.963 | [8] 0.956
